SMILES strings stand for the structures. This is part of a sample that, as a whole, favours compounds with a hit. Of some 79,000 tested, about 15% had one in any assay. Unmarked numbers belong to inactive results. The source made the active and inactive calls. Rule as the data show it: active = growth inhibition above about 70%; inactive = the rest. Where a SMILES comes first, the peptide text is derived from it. The star is where a group is joined. Cbz = O=C(OCc1ccccc1)*

A short description of one assay: NCI Yeast Anticancer Drug Screen. Data for the rad50 strain (AID 155).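 Also: 0% = growth of vehicle-only cultures of the same strain.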 As to conditions: S. cerevisiae rad50 strain growth inhibition; at 50.0 µM; active compounds read high. An outline of the steps: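 Readout: growth inhibition relative to vehicle-treated cultures. Compound exposure was carried out in a genetically defined yeast strain deficient in DNA damage repair.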
For the compound `O=CC1CCCO1` (stereo not given), the growth inhibition is 21.2%.

Turning to `CSc1ccc(OC(=O)Nc2cc([N+](=O)[O-])ccc2F)cc1C`, the growth inhibition was 16.6%.

As to `O=S1(=O)CCC(Br)c2ccccc21` (stereo not given), the growth inhibition was -5%.

For `CNC(=S)Nc1ccccc1`, the growth inhibition is -21.3%.

`N#Cc1[nH]nc2nc[nH]c(=O)c12`: the growth inhibition is -16.3%.

For the compound `CCN(CCO)CC(O)Cn1cnc2c(N)ncnc21` (stereo not given), the growth inhibition was 2.35%.

In the case of `O=c1[nH]c2cc3ccccc3cc2c2ccccc12`, the growth inhibition was 21.9%.

As for `O=C(NCc1ccc(Cl)c(Cl)c1)Nc1ccccc1F`, the growth inhibition was 11%.

In the case of `C(=NCCSSCCN=Cc1ccccc1)c1ccccc1`, the growth inhibition was 12.1%.

As for `Cc1nc(Cc2ccc(O)c(O)c2)c(C)o1`, the growth inhibition is 6.7%.

As for `COC(=O)C(NC(=O)C(C)NC(=O)C1CCCN1C(=O)CNC(=O)C(CO)NC(=O)C(NC(=O)OCc1ccccc1)C(C)O)C(C)O` (stereo not given) (Cbz-TSGPAT-OMe; configuration not given here), the growth inhibition is 3.3%.

For `Nc1nc2ncc(CCCNc3ccc(C(=O)NC(CCC(=O)O)C(=O)O)cc3)nc2c(=O)[nH]1` (stereo not given), the growth inhibition is 33%.

Regarding `CC(C)N(C=C(C#N)C#N)C(C)C`, the growth inhibition was 15.5%.

In the case of `COc1ccc(OC)c(CCCCC(N)=O)c1`, the growth inhibition was -19.8%.

Turning to `O=CC(=O)c1ccccc1O`, the growth inhibition is 30.1%.

As to `COc1ccc(C(CC(=O)O)c2ccc(OC)cc2OC)cc1` (stereo not given), the growth inhibition is -0.3%.

As for `CC(COC(=O)c1ccc(N)cc1)NC1CCCCC1` (stereo not given), the growth inhibition is -8.2%.

Consider `CC(=O)O[C@@H]1[C@H]2[C@@H](OC(=O)c3ccccc3)[C@@H](C)C[C@]2(O)[C@H](OC(C)=O)[C@@]2(C)[C@@H]3C[C@@](C)(OC(C)=O)C[C@@H](OC(C)=O)[C@@]3(OC(C)=O)C[C@@]12C`, for which the growth inhibition was -7.55%.

Turning to `C/C(CCl)=N/NC(N)=S`, the growth inhibition is -13.2%.

Turning to `Cc1cc(Br)cc(Cl)c1O`, the growth inhibition was -22.1%.

For the compound `Cc1cc2c(cc1C)NC1=C(N2)OC(c2ccc(Cl)cc2)C1=O` (stereo not given), the growth inhibition was 19.9%.

On to `C[N+](C)(C)CC(=O)N/N=C(/Cc1nc2ccc([N+](=O)[O-])cc2[nH]c1=O)C(=O)Nc1cc(C(F)(F)F)ccc1Cl`, for which the growth inhibition was -13.2%.

As for `Cc1ccc(NS(=O)(=O)c2ccc(F)cc2)c(C)c1`, the growth inhibition is 15.4%.

With `Cc1nsc2[nH]c(=O)n(Nc3ccc(O)cc3)c(=O)c12`, the growth inhibition was -13.6%.

As to `O=S(=O)(O)Cc1cccc2ccccc12`, the growth inhibition is 38%.

Consider `C[N+]([O-])=C(c1ccccc1)c1ccccc1`, for which the growth inhibition was -15.7%.

As for `CCCCCCC(C)OC(=O)CCl` (stereo not given), the growth inhibition was -0.55%.

For the compound `CC(Oc1ccc2c(-c3ccc(Cl)cc3)cc(=O)oc2c1)C(=O)O` (stereo not given), the growth inhibition was -15.9%.

Turning to `CC(=O)Nc1cc2c3c(c1)CCCN3CCC2`, the growth inhibition was -24.4%.

`C/C(=N\N=Nc1ccc(N(C)C)cc1)c1ccccc1`: the growth inhibition was 1.6%.

Turning to `CS/N=C(\c1ccccc1)N(C)C`, the growth inhibition was -23.9%.

In the case of `O=C1c2cscc2C(=O)c2c(OCc3ccccc3)ccc(OCc3ccccc3)c21`, the growth inhibition is 3.7%.

`Oc1ccc2c(c1)OCC(O)(c1ccccc1O)C2` (stereo not given): the growth inhibition is 23.8%.

Consider `COc1c(-c2cccs2)oc2c(CC(=O)O)cccc2c1=O`, for which the growth inhibition is 10.9%.

Turning to `CSc1nc2c(nc(N)n2C2OC(CO)C(O)C(O)C2O)c(=O)[nH]1` (stereo not given), the growth inhibition is -13.7%.

Turning to `Clc1ccc([I+]c2ccc(Cl)cc2)cc1`, the growth inhibition was 96.2% (active).

With `Cc1cc2c(cc1Cl)SC(NNC(=O)c1ccncc1)=NS2(=O)=O`, the growth inhibition was -42.5%.

As to `Cc1ccc(S(=O)(=O)C2c3nc4ccccc4cc3-c3nc4ccccc4nc32)cc1` (stereo not given), the growth inhibition is -10.8%.

For the compound `CC1C(=O)OC(=O)C1C` (stereo not given), the growth inhibition was -11.2%.

For `COC(=O)c1ccccc1NC(=NC1CCCCCC1)NS(=O)(=O)c1ccc(C)cc1`, the growth inhibition was 30.4%.

A short description of a further assay: NCI Yeast Anticancer Drug Screen. Data for the mec2-1 strain (AID 157). The settings on record: S. cerevisiae mec2-1 strain, at 50.0 µM, active compounds read high. An outline of the steps:
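Compounds were applied to mec2-1 yeast cells. Their growth was then compared with that of vehicle-treated cultures to give growth inhibition.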
For the compound `O=CC1CCCO1` (stereo not given), the growth inhibition is -22.2%.

Regarding `CSc1ccc(OC(=O)Nc2cc([N+](=O)[O-])ccc2F)cc1C`, the growth inhibition is 11.2%.

Consider `O=S1(=O)CCC(Br)c2ccccc21` (stereo not given), for which the growth inhibition was -0.25%.

On to `CNC(=S)Nc1ccccc1`, for which the growth inhibition is -33.8%.

For the compound `N#Cc1[nH]nc2nc[nH]c(=O)c12`, the growth inhibition is -14.8%.

For the compound `CCN(CCO)CC(O)Cn1cnc2c(N)ncnc21` (stereo not given), the growth inhibition is -13.6%.

Consider `O=c1[nH]c2cc3ccccc3cc2c2ccccc12`, for which the growth inhibition is 9.6%.

Turning to `O=C(NCc1ccc(Cl)c(Cl)c1)Nc1ccccc1F`, the growth inhibition is 11.1%.

For the compound `C(=NCCSSCCN=Cc1ccccc1)c1ccccc1`, the growth inhibition was 10.3%.

For the compound `Cc1nc(Cc2ccc(O)c(O)c2)c(C)o1`, the growth inhibition was 13.9%.

For the compound `COC(=O)C(NC(=O)C(C)NC(=O)C1CCCN1C(=O)CNC(=O)C(CO)NC(=O)C(NC(=O)OCc1ccccc1)C(C)O)C(C)O` (stereo not given) (Cbz-TSGPAT-OMe; configuration not given here), the growth inhibition was -5.9%.

Regarding `Nc1nc2ncc(CCCNc3ccc(C(=O)NC(CCC(=O)O)C(=O)O)cc3)nc2c(=O)[nH]1` (stereo not given), the growth inhibition was 15.4%.

As for `CC(C)N(C=C(C#N)C#N)C(C)C`, the growth inhibition was 7.5%.

In the case of `COc1ccc(OC)c(CCCCC(N)=O)c1`, the growth inhibition was -8.2%.

Consider `O=CC(=O)c1ccccc1O`, for which the growth inhibition was 36.6%.

As to `COc1ccc(C(CC(=O)O)c2ccc(OC)cc2OC)cc1` (stereo not given), the growth inhibition was 0.8%.

`CC(COC(=O)c1ccc(N)cc1)NC1CCCCC1` (stereo not given): the growth inhibition is 1.1%.

Turning to `CC(=O)O[C@@H]1[C@H]2[C@@H](OC(=O)c3ccccc3)[C@@H](C)C[C@]2(O)[C@H](OC(C)=O)[C@@]2(C)[C@@H]3C[C@@](C)(OC(C)=O)C[C@@H](OC(C)=O)[C@@]3(OC(C)=O)C[C@@]12C`, the growth inhibition is -7.05%.

Take `C/C(CCl)=N/NC(N)=S`: the growth inhibition is -2.5%.

As for `Cc1cc(Br)cc(Cl)c1O`, the growth inhibition is -7.9%.

In the case of `Cc1cc2c(cc1C)NC1=C(N2)OC(c2ccc(Cl)cc2)C1=O` (stereo not given), the growth inhibition was 16.2%.

Regarding `C[N+](C)(C)CC(=O)N/N=C(/Cc1nc2ccc([N+](=O)[O-])cc2[nH]c1=O)C(=O)Nc1cc(C(F)(F)F)ccc1Cl`, the growth inhibition was 3.7%.

Take `Cc1ccc(NS(=O)(=O)c2ccc(F)cc2)c(C)c1`: the growth inhibition is 19.1%.

Regarding `Cc1nsc2[nH]c(=O)n(Nc3ccc(O)cc3)c(=O)c12`, the growth inhibition was 1.1%.

As to `O=S(=O)(O)Cc1cccc2ccccc12`, the growth inhibition was 6.7%.

In the case of `C[N+]([O-])=C(c1ccccc1)c1ccccc1`, the growth inhibition is 5.55%.

For `CCCCCCC(C)OC(=O)CCl` (stereo not given), the growth inhibition was -6.4%.

Take `CC(Oc1ccc2c(-c3ccc(Cl)cc3)cc(=O)oc2c1)C(=O)O` (stereo not given): the growth inhibition was -4.15%.

Consider `CC(=O)Nc1cc2c3c(c1)CCCN3CCC2`, for which the growth inhibition is -14.8%.

As to `C/C(=N\N=Nc1ccc(N(C)C)cc1)c1ccccc1`, the growth inhibition was -3.3%.

For the compound `CS/N=C(\c1ccccc1)N(C)C`, the growth inhibition is -4.05%.

Take `O=C1c2cscc2C(=O)c2c(OCc3ccccc3)ccc(OCc3ccccc3)c21`: the growth inhibition was 6.65%.

`Oc1ccc2c(c1)OCC(O)(c1ccccc1O)C2` (stereo not given): the growth inhibition was -1.95%.

In the case of `COc1c(-c2cccs2)oc2c(CC(=O)O)cccc2c1=O`, the growth inhibition is -10.8%.

As for `CSc1nc2c(nc(N)n2C2OC(CO)C(O)C(O)C2O)c(=O)[nH]1` (stereo not given), the growth inhibition was 8.45%.

`Clc1ccc([I+]c2ccc(Cl)cc2)cc1`: the growth inhibition was 95.5% (active).

With `Cc1cc2c(cc1Cl)SC(NNC(=O)c1ccncc1)=NS2(=O)=O`, the growth inhibition is -39.8%.

On to `Cc1ccc(S(=O)(=O)C2c3nc4ccccc4cc3-c3nc4ccccc4nc32)cc1` (stereo not given), for which the growth inhibition was -13.2%.

On to `CC1C(=O)OC(=O)C1C` (stereo not given), for which the growth inhibition is -6.2%.

As to `COC(=O)c1ccccc1NC(=NC1CCCCCC1)NS(=O)(=O)c1ccc(C)cc1`, the growth inhibition is 11.2%.
